# Measurements taken from the supplement of paper PMC8728848.
# About 410 targets per protein were measured; listed, in parts, are those with the strongest signals and a random draw of the rest.
# B1: PX15642A-pgi-501-20-501 (Parabacteroides gingivalis) (protein)
# chain: CELDRDPEGKDFQQPYTSFVQTKQNRDGLYALLRNTENPRMHFYQELQSDMYCTTITDGNSLAPFVNWDLGILNDHGRADEDEVSGIAGYYFVYNRLNQQANAFVNNTEAALQNQVYKNSTEIANAKSFLAEGKVLQALAIWRLMDRFSFHESVTEVNSGAKDLGVILLKEYNPGYIGPRATKAQCYDYILSRLSEAIEVLPENRESVLYVSRDYAYALRARIYLALGEYGKAAADAKMVVDKYPLIGAADASEFENIYRSDANNPEIIFRGFASATLGSFTATTLNGAAPAGKDIKYNPSAVPFQWVVDLYENEDFRKSVYIAKVVKKDKGYLVNKFLEDKAYRDVQDKPNLKVGARYFSVAEVYLILVESALQTGDTPTAEKYLKALSKARGAEVSVVNMEALQAERTRELIGEGSRLRDMVRWSIPNNHDAFETQPGLEGFANTTPLKAQAPVGFYAYTWEFPQRDRQTNPQLIKNWPI
# How the values were obtained:
# Test in all cases: glycan array binding signal (z-score within array); higher = stronger binding
# Conditions in all cases: glycan notation: IUPAC condensed, linker removed
# Gal(b1-4)GlcNAc6P = target: Gal(b1-4)GlcNAc6P
# In short: (§1)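 The Consortium for Functional Glycomics database supplied 3228 glycan arrays, of which those lacking an available protein sequence were dropped. The binding signal, a within-array Z-score, was averaged across arrays of the same protein sequence and across linkers. Negative scores can be read as non-binding.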
# [1] = target: GalNAc(b1-4)GlcNAc(b1-2)Man(a1-3)[GalNAc(b1-4)GlcNAc(b1-2)Man(a1-6)]Man(b1-4)GlcNAc(b1-4)GlcNAc
# In short: as §1
# [2] = target: GalNAc(b1-4)GlcNAc(b1-3)GalNAc(b1-4)GlcNAc
# In short: as §1
# Glc(a1-6)Glc(a1-6)Glc = target: Glc(a1-6)Glc(a1-6)Glc
# In short: as §1
# [3] = target: GlcNAc(b1-2)Man(a1-3)[GlcNAc(b1-2)Man(a1-6)]Man(b1-4)GlcNAc(b1-4)[Fuc(a1-6)]GlcNAc
# In short: as §1
# [4] = target: GlcNAc(b1-2)[GlcNAc(b1-6)]Man(a1-6)[GlcNAc(b1-4)][GlcNAc(b1-2)Man(a1-3)]Man(b1-4)GlcNAc(b1-4)GlcNAc
# In short: as §1
# [5] = target: GlcNAc(b1-3)Gal(b1-4)GlcNAc(b1-3)Gal(b1-4)GlcNAc(b1-2)Man(a1-3)[GlcNAc(b1-3)Gal(b1-4)GlcNAc(b1-3)Gal(b1-4)GlcNAc(b1-2)Man(a1-6)]Man(b1-4)GlcNAc(b1-4)GlcNAc
# In short: as §1
# [6] = target: GlcNAc(b1-3)Gal(b1-4)GlcNAc(b1-3)[GlcNAc(b1-3)Gal(b1-4)GlcNAc(b1-3)]GalNAc
# In short: as §1
# [7] = target: GlcNAc(b1-4)GlcNAc(b1-4)GlcNAc(b1-4)GlcNAc(b1-4)GlcNAc
# In short: as §1
# [8] = target: Man(a1-3)[Man(a1-6)]Man(a1-6)[Man(a1-2)Man(a1-3)]Man(b1-4)GlcNAc(b1-4)GlcNAc
# In short: as §1
# Man(b1-4)GlcNAc = target: Man(b1-4)GlcNAc
# In short: as §1
# [9] = target: Neu5Ac(a2-3)Gal(b1-3)[Neu5Ac(a2-6)]GlcNAc(b1-3)[Fuc(a1-3)[Gal(b1-4)]GlcNAc(b1-6)]Gal(b1-4)Glc
# In short: as §1
# [10] = target: Neu5Ac(a2-3)Gal(b1-4)GlcNAc(b1-3)Gal(b1-4)GlcNAc(b1-2)Man(a1-3)[Neu5Ac(a2-3)Gal(b1-4)GlcNAc(b1-3)Gal(b1-4)GlcNAc(b1-2)Man(a1-6)]Man(b1-4)GlcNAc(b1-4)GlcNAc
# In short: as §1
# [11] = target: Neu5Ac(a2-3)Gal(b1-4)GlcNAc(b1-3)Gal(b1-4)GlcNAc(b1-3)GalNAc
# In short: as §1
# [12] = target: Neu5Ac(a2-3)Gal(b1-4)GlcNAc6S
# In short: as §1
# [13] = target: Neu5Ac(a2-3)Gal(b1-4)[Fuc(a1-3)]GlcNAc(b1-3)GalNAc
# In short: as §1
# [14] = target: Neu5Ac(a2-3)Gal6S(b1-4)[Fuc(a1-3)]GlcNAc
# In short: as §1
# [15] = target: Neu5Ac(a2-3)[GalNAc(b1-4)]Gal(b1-4)GlcNAc(b1-3)GalNAc
# In short: as §1
# [16] = target: Neu5Ac(a2-6)Gal(b1-4)GlcNAc
# In short: as §1
# [17] = target: Neu5Ac(a2-6)Gal(b1-4)GlcNAc(b1-3)Gal(b1-4)GlcNAc(b1-3)Gal(b1-4)GlcNAc(b1-2)Man(a1-3)[Neu5Ac(a2-6)Gal(b1-4)GlcNAc(b1-3)Gal(b1-4)GlcNAc(b1-3)Gal(b1-4)GlcNAc(b1-2)Man(a1-6)]GalNAc
# In short: as §1
# [18] = target: Neu5Ac(a2-6)GalNAc(b1-4)GlcNAc6S
# In short: as §1
# [19] = target: Neu5Ac(a2-8)Neu5Ac(a2-3)[GalNAc(b1-4)]Gal(b1-4)Glc
# In short: as §1
# [20] = target: Neu5Ac(a2-8)Neu5Ac(a2-8)Neu5Ac(a2-3)[Gal(b1-3)GalNAc(b1-4)]Gal(b1-4)Glc
# In short: as §1
# [21] = target: Neu5Ac(a2-8)Neu5Ac(a2-8)Neu5Ac(a2-3)[GalNAc(b1-4)]Gal(b1-4)Glc
# In short: as §1
# [22] = target: Neu5Ac(a2-8)Neu5Gc(a2-3)Gal(b1-4)GlcNAc
# In short: as §1
# [23] = target: Neu5Gc(a2-3)Gal(b1-4)GlcNAc(b1-3)Gal(b1-4)GlcNAc(b1-2)Man(a1-3)[Neu5Gc(a2-3)Gal(b1-4)GlcNAc(b1-3)Gal(b1-4)GlcNAc(b1-2)Man(a1-6)]Man(b1-4)GlcNAc(b1-4)GlcNAc
# In short: as §1
# [24] = target: Neu5Gc(a2-3)Gal(b1-4)[Fuc(a1-3)]GlcNAc
# In short: as §1
# [25] = target: Neu5Gc(a2-8)Neu5Gc(a2-6)Gal(b1-4)GlcNAc
# In short: as §1
binder,measurement,setting,value
B1,glycan array binding signal (z-score),Gal(b1-4)GlcNAc6P,-0.285
same,glycan array binding signal (z-score),[1],1.15
same,glycan array binding signal (z-score),[2],5.6
same,glycan array binding signal (z-score),Glc(a1-6)Glc(a1-6)Glc,1.35
same,glycan array binding signal (z-score),[3],0.116
same,glycan array binding signal (z-score),[4],-0.076
same,glycan array binding signal (z-score),[5],2.32
same,glycan array binding signal (z-score),[6],0.014
same,glycan array binding signal (z-score),[7],0
same,glycan array binding signal (z-score),[8],0.018
same,glycan array binding signal (z-score),Man(b1-4)GlcNAc,0.033
same,glycan array binding signal (z-score),[9],-0.808
same,glycan array binding signal (z-score),[10],0.992
same,glycan array binding signal (z-score),[11],-0.213
same,glycan array binding signal (z-score),[12],-0.486
same,glycan array binding signal (z-score),[13],3.38
same,glycan array binding signal (z-score),[14],-1.24
same,glycan array binding signal (z-score),[15],-1.14
same,glycan array binding signal (z-score),[16],-0.264
same,glycan array binding signal (z-score),[17],2.23
same,glycan array binding signal (z-score),[18],0.286
same,glycan array binding signal (z-score),[19],-0.038
same,glycan array binding signal (z-score),[20],1.75
same,glycan array binding signal (z-score),[21],0.122
same,glycan array binding signal (z-score),[22],15.5
same,glycan array binding signal (z-score),[23],0.077
same,glycan array binding signal (z-score),[24],-0.476
same,glycan array binding signal (z-score),[25],-0.753
